# Sfp PPTase inh – Sfp phosphopantetheinyl transferase inhibition | Q9F4F7 | 3.5% of 310,000 active | Biochemical Sfp PPTase activity, qHTS | Potency, µM, for the others: largest response in the series, negative = inhibition, most hits filed as inhibitors;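 also: the enzyme is Sfp with the accession as filed and its product quenches rhodamine fluorescence; 0% = enzyme reaction without inhibitor and -100% = no enzyme wells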
#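 Fluorescence-quenching assay with 15 nM Sfp, 5 uM rhodamine-CoA and 12.5 uM BHQ-2-labelled ybbR peptide in pH 7.6 Hepes/MgCl2 buffer. Enzyme was pre-incubated with compound for 15 min at room temperature. Rate was taken from the 30-min fluorescence change (525/598 nm).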
# PLK1 PBD block – blocks phosphopeptide binding to human PLK1 polo-box domain. Potency, µM, for the others: max response, negative = inhibition, usual class: inhibitors. AID 720504. 2.8% of 360,000 active. P53350. Plk1 PBD binding of FITC phosphopeptide, fluorescence polarization; also: series mostly up to about 57 µM; % is scaled to controls: 0 for no effect and ±100 for the full control effect; nearly all actives have a fitted effect of over 65% in size
# Target sequence (P53350 whole entry, looked up, the tested form may be a part): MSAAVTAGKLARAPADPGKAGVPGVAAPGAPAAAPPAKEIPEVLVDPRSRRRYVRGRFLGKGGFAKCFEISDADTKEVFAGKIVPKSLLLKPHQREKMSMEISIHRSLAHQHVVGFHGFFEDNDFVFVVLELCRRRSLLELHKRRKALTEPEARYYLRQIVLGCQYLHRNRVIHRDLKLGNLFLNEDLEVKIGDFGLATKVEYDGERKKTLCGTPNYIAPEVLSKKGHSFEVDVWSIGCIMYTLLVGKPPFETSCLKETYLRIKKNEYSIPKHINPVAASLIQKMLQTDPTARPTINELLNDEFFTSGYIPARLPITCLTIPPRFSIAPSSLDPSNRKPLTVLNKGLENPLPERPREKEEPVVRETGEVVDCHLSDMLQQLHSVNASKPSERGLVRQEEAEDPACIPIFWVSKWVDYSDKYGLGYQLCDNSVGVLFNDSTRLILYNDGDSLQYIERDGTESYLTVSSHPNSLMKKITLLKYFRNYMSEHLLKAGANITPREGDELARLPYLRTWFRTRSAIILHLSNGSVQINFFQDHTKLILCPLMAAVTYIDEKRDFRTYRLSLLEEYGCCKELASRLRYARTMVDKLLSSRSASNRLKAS
# HP1b chromo inh – blocks HP1-beta chromodomain binding to methylated histone tails; P83916; AlphaScreen HP1-beta / biotin-H3K9me3 peptide binding; Potency, µM (top dose mostly 114 µM), for inactives: at the top dose activity change, negative = inhibition, most hits filed as inhibitors; 0.56% of 390,000 active; also: nearly all actives have a fitted effect of over 70% in size
#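 Compound inhibition of the preformed complex between 50 nM HP1-beta and 50 nM biotinylated H3K9me3 peptide was read by AlphaScreen. Buffer was PBS pH 7.4 with 0.01% Tween-20. Incubations ran 30 min at room temperature, with 10 ug/mL donor/acceptor beads.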
# G9a block – G9a (human) methyltransferase inhibition; Q96KQ7; G9a H3K9 monomethylation, AlphaScreen, 2 h; Potency, µM (top dose mostly 102 µM), for the others: at the highest dose activity, negative = inhibition, actives largely listed as inhibitors; 8.8% of 350,000 active; AID 504332; also: % is scaled to controls: 0 for no effect and ±100 for the full control effect; nearly all actives have a fitted effect of over 75% in size
#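 Signal arises when biotinylated H3K9 peptide, once monomethylated, bridges streptavidin donor and antibody-captured acceptor beads. Enzyme at 20 nM was preincubated 15 min with test compounds; peptide 500 nM and SAM 20 uM then reacted for 2 h.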
# BAZ2B block – BAZ2B (human) inhibition. Q9UIF8. AlphaScreen BAZ2B-H3K14Ac peptide displacement. Potency, µM (series often up to 114 µM), inactives show top-dose activity change, negative = inhibition, most hits filed as inhibitors. 4.4% of 360,000 active. AID 504333; also: % is scaled to controls: 0 for no effect and ±100 for the full control effect; nearly all actives have a fitted effect of over 60% in size
#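 AlphaScreen displacement of biotin-H3(5-23)K14Ac peptide (50 nM final) from BAZ2B (50 nM final) in PBS pH 7.4, 0.01% Tween-20; complex preformed 30 min RT, then compounds (top 110 uM) 30 min RT, beads 20 min dark.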
# JMJD2A Tudor – JMJD2A Tudor domain (human) inhibition; AlphaScreen JMJD2A-Tudor / H3K4me3 peptide binding; 4.4% of 390,000 active; O75164; Potency, µM (series often up to 114 µM), without a hit: at the highest dose activity change, negative = inhibition, usual class: inhibitors; also: % is scaled to controls: 0 for no effect and ±100 for the full control effect; nearly all actives have a fitted effect of over 50% in size
# The depositor's hits bear a star; ? = inconclusive; / = no result shown; [ ] = dose if it differs, or a comment. Most compounds without a hit are left out; they make up all but 12% or so of the library. Calls follow the shape of the dose curve; as a rule, active = well fitted curve in the direction sought with a large enough effect; inconclusive = small, poorly fitted or top-dose-only effect, or another doubt; inactive = no such curve, though single readings can be large; an effect the other way counts as inactive or inconclusive. Potency is read from the fitted curve at half-maximal effect.
SMILES,Sfp PPTase inh,PLK1 PBD block,HP1b chromo inh,G9a block,BAZ2B block,JMJD2A Tudor
COc1ccc(Cl)cc1S(=O)(=O)N1CCN(S(=O)(=O)c2ccc3c(c2)OCCO3)CC1,/,/,/,/,/,-18%
Cc1cccc(Nc2nc(N)nc(CN3CCN(Cc4ccc5c(c4)OCO5)CC3)n2)c1,3%,-12%,-7%,3%[59 µM],?,50µM*
C=C1CCN(c2ccc(C(=O)O)cc2[N+](=O)[O-])CC1,/,?,56%,/,/,-14%
C#CCOCCOCCOCCNc1nc(N2CCN(C(=O)CCCCCCCCCCNC(=O)Cn3cc(CCCCCN)nn3)CC2)nc(N2CCN(C(=O)CCCCCCCCCCNC(=O)[C@H]([C@@H](C)CC)n3cc(CCCCN=C(N)N)nn3)CC2)n1,/,-19%,?,4%[2.33 µM],56µM*,56µM*
COc1cc2cc(C(c3nnnn3C3CCCC3)N3CCc4ccccc43)c(=O)[nH]c2cc1OC (stereo not given),-10%,-11%,26%,45µM*,-11%,-11%
S=C(NCCCc1ccccc1)Nc1ccccc1,10%,0%,54%,39%,-9%,-7%
Cc1ccc(SC(CC(=O)c2ccc(F)cc2)C(=O)O)cc1 (stereo not given),50µM*,?,51%,?,49%,-5%
NC(=O)c1c(NC(=O)c2ccccc2Cl)sc2c1CCC2,-9%,1%,15%,/,-15%,-1%
C[C@H]1[C@H](C)CC[C@]2(C(=O)O)CC[C@]3(C)C(=CCC4[C@@]5(C)CC[C@H](O)C(C)(C)[C@@H]5CC[C@]43C)[C@H]12 (stereo not given in full),45%,/,/,/,/,/
CC(=O)C1(O)C(C)CC2C3CCC4CC(O)CCC4(C)C3=CCC21C (stereo not given),-4%,1%,18%,-13%,10%,-9%
O=C(OCC(=O)N1CCN(c2ccccc2)CC1)c1ccc(Cl)nc1,/,-8%,13%,?,-1%,-2%
O=C(CSc1nnc(-c2cccs2)n1-c1ccccc1)c1ccc2c(c1)OCCO2,-7%,-4%,26%,40µM*,11%,-2%
CC(C)Cc1nnc(NC(=O)C2CCN(C(=O)c3ccc(F)cc3)CC2)s1,/,1%,33%,-36%,10%,-7%
CC1CN(C2CCN(C(=O)c3cccc(Cl)c3)CC2)CC(C)O1 (stereo not given),-22%,-4%,?,91%[59 µM],-32%,8.9µM*
O=C(COc1ccc(Cl)cc1)Nc1ccc(C(=O)O)cc1NC(=O)COc1ccc(Cl)cc1,17%,-15%,21%,1%,50µM*,-21%
O=C(Nc1ccc(O)c(C(=O)O)c1)Oc1ccccc1,?,-27%,29%,50µM*,-1%,-21%
Cc1c(Cl)cccc1-n1ncc(C(=O)N2CCc3ccccc3C2)c1C1CCN(C(=O)OC(C)(C)C)CC1,/,/,24%,-6%[59 µM],-2%[57.1 µM],-11%
CCOC(=O)C1=C(c2ccccc2)OC(N)=C(C#N)C1c1cccs1 (stereo not given),?,-6%,8%,?,?,-22%
O=C(O)c1ccc(-n2c(-c3cc(C4CC4)[nH]n3)n[nH]c2=S)cc1,56µM*,-2%,44%,18µM*,-10%,20µM*
O=C1C2CC=C(Cl)CC2C(=O)N1CCCCCCN1C(=O)C2CC=C(Cl)CC2C1=O (stereo not given),0%,?,?,11µM*,45µM*,45µM*
COc1ccc(C(=O)NC(C)c2nnc(SCc3ccc(Cl)c(Cl)c3)n2C)cc1 (stereo not given),-9%,-7%,0%,32µM*,?,-17%
COc1cc(-c2nnc(SCC(=O)Nc3ccc(C(=O)O)cc3)o2)cc(OC)c1OC,/,-2%,-4%,/,/,-18%
CSCCC1NC2(C(=O)Nc3c2ccc(Cl)c3C)[C@@H]2C(=O)N(C3CCCC3)C(=O)[C@H]12 (stereo not given in full),-2%,-12%,-16%,?,?,?
Cc1nn(-c2ccccc2)c(=S)c2ccccc12,-23%,0%,37%,13µM*,?,7%
Cc1c(Br)c([N+](=O)[O-])nn1CCCC(=O)Nc1sc2c(c1C#N)CCC2,22µM*,5.3µM*,?,?,?,50µM*
CC(C)c1ccc(OCC(O)CN2CCN(c3ccccc3)CC2)cc1 (stereo not given),-2%,4%,-6%,?,56µM*,-36%
COc1ccc2nc3cc(Cl)ccc3c(Nc3ccc(O)c(CN4CCN(C)CC4)c3)c2c1,/,-3%,16µM*,/,/,32µM*
COC(=O)c1ccc(NC(=O)CSc2ccccn2)cc1,-17%,-11%,13%,?,-22%,-1%
